# From the supplement of paper PMC10981050
# “And” between values parts separate entries of the source, which are not always exact repeats. Equal values may be shown once. Where a name gives a salt, the structure may show the parent alone.
# Tests used:
# Assay in all cases: cell viability relative to vehicle control; higher = less cytotoxic
# Conditions in all cases: 10 µM
# K562 = tested on: K562
# Method in brief: (§1)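 Mutant clones made by CRISPR editing and their isogenic wild-type counterparts, from four leukaemia lines, were exposed to a single 10 µM dose of each library compound for 48 h. The supernatant was then removed and CellTiter-Glo luminescence was read. Viability was reported as percent of the on-plate vehicle control.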
# MARIMO = tested on: MARIMO
# Method in brief: as §1
# MOLM14 = tested on: MOLM14
# Method in brief: as §1
# OCI-AML2 = tested on: OCI-AML2
# Method in brief: as §1
SMILES,cell viability (K562; SRSF2 genotype: SRSF2 P95H/wt),cell viability (K562; SRSF2 genotype: SRSF2 wt/wt),cell viability (MARIMO; SRSF2 genotype: SRSF2 P95H/wt),cell viability (MARIMO; SRSF2 genotype: SRSF2 wt/wt),cell viability (MOLM14; SRSF2 genotype: SRSF2 P95H/wt),cell viability (MOLM14; SRSF2 genotype: SRSF2 wt/wt),cell viability (OCI-AML2; SRSF2 genotype: P95H/wt),cell viability (OCI-AML2; SRSF2 genotype: wt/wt)
Cc1ccccc1CN1C(=O)C2=C(CCN(Cc3ccccc3)C2)N2CCN=C12,48.2% and 48%,44.5%,46.4%,43.9%,36.8%,44.5%,29.3%,32%
COc1cc2c(cc1O)C[C@H]1c3cc(O)c(OC)cc3CC[N+]1(C)C2 (stereo not given in full) [Phellodendrine chloride],92.6% and 101%,98.5%,100%,95.6%,103%,95.9%,96.7%,102%
CC(C)=CCC/C(C)=C/CC/C(C)=C/CCC(=O)OC/C=C(\C)CCC=C(C)C [Gefarnate],106% and 102%,96.4%,99.7%,110%,96.4%,102%,89.7%,93.5%
OC[C@@H](O)CN1CCN(c2ccccc2)CC1 [Levodropropizine],90.9% and 91%,83.9%,85.1%,96.5%,92.5%,91.6%,94.5%,96%
Nc1nnc(-c2cccc(Cl)c2Cl)c(N)n1 [Lamotrigine],95.7% and 94.8%,95%,94.7%,107%,102%,103%,101%,98.3%
NC(N)=N/N=C/c1c(Cl)cccc1Cl [Guanabenz (WY-8678) Acetate],81.4% and 86.5%,84%,83.3%,83.3%,84.1%,86.5%,89.6%,88.1%
CN(CCO)CC(O)Cn1cnc2c1c(=O)n(C)c(=O)n2C (stereo not given) [Xanthinol Nicotinate],99.3% and 90.3%,97.9%,98.2%,105%,95.4%,97.7%,73.7%,90.5%
Nc1ccn([C@@H]2O[C@H](CO)[C@@H](O)[C@@H]2O)c(=O)n1 [Cytarabine hydrochloride],83.4% and 98.6%,94.9%,28.6%,30.5%,7.14%,1.49%,6.92%,8.04%
O=C(O)Cc1ccccc1Nc1c(Cl)cccc1Cl [Diclofenac Diethylamine],102% and 108%,95.4%,105%,101%,106%,102%,105%,103%
C[C@@H]1CC[C@@]2(OC1)O[C@H]1C[C@H]3[C@@H]4CC=C5C[C@@H](O[C@@H]6O[C@H](CO)[C@@H](O)[C@H](O)[C@H]6O[C@@H]6O[C@@H](C)[C@H](O)[C@@H](O)[C@H]6O)CC[C@]5(C)[C@H]4CC[C@]3(C)[C@@]1(O)[C@@H]2C [Polyphyllin VI],0.36% and 0.31%,0.44%,4.95%,0.84%,0.85%,0.55%,0.28%,0.33%
CC(=O)OCC(=O)[C@@]12OC(C)(C)O[C@@H]1C[C@H]1[C@@H]3C[C@H](F)C4=CC(=O)C=C[C@]4(C)[C@@]3(F)[C@@H](O)C[C@@]12C [Fluocinonide (Vanos)],100% and 105%,108%,110%,106%,107%,94.8%,111%,117%
CN1Cc2c(ccc3c2OCO3)[C@@]2(C)[C@@H](O)Cc3cc4c(cc3[C@@H]12)OCO4 [Corynoline],18.7% and 28.5%,24.2%,8.07%,9.1%,8.94%,3.23%,5.69%,13%
Cc1cccc(Oc2cnc(=O)[nH]c2)c1,97.7% and 96%,99.4%,94.2%,97%,100%,97.4%,103%,101%
C=C1CCC[C@]2(C)Cc3occ(C)c3C[C@@H]12 [Atractylon],104% and 98.2%,97.5%,98.4%,99%,103%,99.3%,95%,98%
NCc1c[nH]c(=S)n1[C@H]1CCc2c(F)cc(F)cc2C1 [Nepicastat hydrochloride],100% and 97.2%,96.6%,92.2%,97.4%,88.4%,101%,101%,103%
C[C@@]12C[C@@]3(O)O[C@@H](O1)[C@]1(COC(=O)c4ccccc4)[C@@H]3C[C@]12O[C@@H]1O[C@H](COC(=O)c2ccccc2)[C@@H](O)[C@H](O)[C@H]1O [Benzoylpaeoniflorin],99.7% and 101%,93.4%,96.2%,96.7%,104%,97.8%,93.9%,102%
O=c1cc(-c2ccc(O)cc2)oc2cc(O)c(O)c(O)c12 [Scutellarein],92% and 86.2%,95%,102%,91.3%,107%,103%,102%,97%
C=C1C(=O)O[C@H]2[C@H]1CC/C(C)=C/CC[C@@]1(C)O[C@@H]21 [Parthenolide ((-)-Parthenolide)],18.9% and 9.99%,26.7%,8.78%,8.07%,1.59%,0.67%,0.71%,0.34%
Cc1cccc(Nc2ccccc2C(=O)O)c1C [Mefenamic Acid],98.6% and 99.4%,96.4%,103%,92.8%,94.5%,98.5%,106%,101%
CC(=O)OCOC(=O)CN(CC(=O)OCOC(C)=O)c1ccccc1OCCOc1ccccc1N(CC(=O)OCOC(C)=O)CC(=O)OCOC(C)=O,18.9% and 10.1%,6.38%,1.03%,0.7%,0.2%,0.25%,2.33%,4.73%

SMILES,cell viability (K562; SRSF2 genotype: SRSF2 P95H/wt),cell viability (K562; SRSF2 genotype: SRSF2 wt/wt),cell viability (MARIMO; SRSF2 genotype: SRSF2 P95H/wt),cell viability (MARIMO; SRSF2 genotype: SRSF2 wt/wt),cell viability (MOLM14; SRSF2 genotype: SRSF2 P95H/wt),cell viability (MOLM14; SRSF2 genotype: SRSF2 wt/wt),cell viability (OCI-AML2; SRSF2 genotype: P95H/wt),cell viability (OCI-AML2; SRSF2 genotype: wt/wt)
COc1ccc(-c2ccc3ncc4c(c3c2)n(-c2ccc(N3CCNCC3)c(C(F)(F)F)c2)c(=O)n4C)cn1,0.26% and 0.21%,0.16%,0.25%,0.28%,0.18%,0.18%,0.11%,0.16%
CCN(CC)CC#CCOC(=O)C(O)(c1ccccc1)C1CCCCC1 (stereo not given) [Oxybutynin (Ditropan)],97.7% and 102%,104%,82.9%,95.9%,83.5%,100%,91.8%,87%
O[C@@H]1CO[C@H]2[C@@H]1OC[C@@H]2O [Isosorbide],102% and 111%,105%,107%,104%,99.6%,105%,118%,99.5%
O=C(O)c1cc(C(F)(F)F)ccc1N1CC[C@H](OCc2ccccn2)C1,107% and 109%,100%,114%,113%,102%,102%,106%,104%
COC1C(O)C(O)C(O)C(O)C1O (stereo not given) [Sequoyitol],102% and 107%,110%,110%,99.1%,105%,109%,99.7%,106%
COC(=O)Nc1nc2cc(C(=O)c3ccc(F)cc3)ccc2[nH]1 [Flubendazole (Flutelmium)],18.9% and 30.8%,27.6%,9.3%,12%,8.51%,43.1%,6.97%,11%
CC1(C)CC[C@]2(C)CC[C@]3(C)C(=CC[C@@H]4[C@@]5(C)CC[C@@H](O)[C@](C)(C(=O)O)[C@@H]5CC[C@]43C)[C@@H]2C1,97.6% and 95.5%,97.8%,97.8%,108%,102%,103%,94.4%,96.1%
C[C@@H]1CC[C@@]2(OC1)O[C@H]1C[C@H]3[C@@H]4CC=C5C[C@@H](O[C@@H]6O[C@H](CO)[C@@H](O[C@@H]7O[C@@H](CO)[C@H](O)[C@H]7O)[C@H](O)[C@H]6O[C@@H]6O[C@@H](C)[C@H](O)[C@@H](O)[C@H]6O)CC[C@]5(C)[C@H]4CC[C@]3(C)[C@H]1[C@@H]2C [Polyphyllin I],0.33%,0.31%,0.37%,0.67%,0.32%,0.29%,0.21%,0.36%
CN(C/C=C/C#CC(C)(C)C)Cc1cccc2ccccc12 [Terbinafine hydrochloride (Lamisil)],88.5% and 88.7%,90.3%,87.8%,105%,86.8%,99.9%,87.4%,97.6%
C=C[C@]1(C)C[C@@H](OC(=O)CSCCN(CC)CC)[C@]2(C)[C@H](C)CC[C@]3(CCC(=O)[C@H]32)[C@@H](C)[C@@H]1O [Tiamulin],83.5% and 81.7%,90.1%,75.6%,92.8%,84%,87.9%,86.1%,79.5%
COC1C(O)CC(=O)OC(C)CC=CC=CC(OC2CCC(N(C)C)C(C)O2)C(C)CC(CC=O)C1OC1OC(C)C(OC2CC(C)(O)C(O)C(C)O2)C(N(C)C)C1O (stereo not given) [spiramycin],93.7% and 96.3%,108%,99.4%,102%,98%,103%,110%,96.7%
CC(C)NC[C@H](O)COc1ccc(CCOCC2CC2)cc1 [Levobetaxolol HCl],91.7% and 81.4%,83%,83%,90.6%,89.1%,91.8%,79.4%,98.4%
C[C@@H](NCCCc1cccc(C(F)(F)F)c1)c1cccc2ccccc12 [AMG-073 HCl (Cinacalcet hydrochloride)],21.9% and 38.4%,19.4%,57.1%,50.4%,27%,24.2%,1.48%,10.2%
CO[C@H]1/C=C/O[C@@]2(C)Oc3c(C)c(O)c4c(O)c(c(/C=N/N5CCN(C)CC5)c(O)c4c3C2=O)NC(=O)/C(C)=C\C=C\[C@H](C)[C@H](O)[C@@H](C)[C@@H](O)[C@@H](C)[C@H](OC(C)=O)[C@@H]1C [Rifampin],106% and 97.3%,93.9%,99.9%,116%,83.1%,95.7%,96.4%,105%
Nc1ncnc2c1c(-c1cnc3[nH]ccc3c1)nn2C1CCCC1,6.97% and 21.9%,9.11%,27.8%,26.9%,9.21%,13.2%,2.15%,7.66%
O=C(/C=C/c1ccc(CN(CCO)CCc2c[nH]c3ccccc23)cc1)NO [LAQ824 (Dacinostat)],1.15% and 10.3%,2.76%,5.99%,11.9%,0.84%,0.58%,1.63%,2.36%
O=C(O)c1cn(C2CC2)c2cc(Cl)c(F)cc2c1=O [Fluoroquinolonic Acid],108% and 104%,108%,97.5%,101%,104%,110%,104%,110%
CCC(=O)OCC(=O)[C@@]1(OC(=O)CC)[C@@H](C)C[C@H]2[C@@H]3CCC4=CC(=O)C=C[C@]4(C)[C@@]3(Cl)[C@@H](O)C[C@@]21C [Beclomethasone dipropionate],87.4% and 91.4%,87.7%,90%,97.8%,86%,93%,105%,117%
O=C(Cn1cnnn1)N[C@@H]1C(=O)N2C(C(=O)O)=C(CSc3nncs3)CS[C@H]12 [Ceftezole sodium],108% and 99.1%,120%,101%,105%,109%,110%,123%,118%
O=C(/C=C/c1ccccc1)OCc1ccccc1 [Benzyl cinnamate],101% and 100%,103%,85.5%,99.6%,108%,104%,92.1%,93.1%
